Laboratory results taken from PubChem BioAssay (NCI).
Compounds without any hit were thinned out: in the full panel of roughly 79,000, 15% have a hit. A number with no mark means an inactive call. Activity calls are given as the source filed them. Cut-off read from the data, not from the text of the source: active = growth inhibition above about 70%; inactive = the rest.

Assay: NCI Yeast Anticancer Drug Screen. Data for the wt2 strain (AID 169);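 note: 0% = growth of vehicle-treated yeast cultures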
Settings: S. cerevisiae wt2 strain growth inhibition, hits give high values
Experimental: Growth inhibition of yeast strains with defined genetic alterations is measured as a screen for potential anti-cancer activity. Selected strains with alterations in DNA damage repair or cell cycle control were exposed to compounds and growth inhibition was measured relative to vehicle treated controls. The strain used in this assay is wt2

| SMILES | growth inhibition (at 1.2 µM) | growth inhibition (at 3.7 µM) | growth inhibition (at 11.0 µM) | growth inhibition (at 33.0 µM) | growth inhibition (at 100.0 µM) |
| --- | --- | --- | --- | --- | --- |
| CCCCCCc1cc(C(=O)OC/C(C)=N/NC(N)=O)c2ccccc2n1 | 0% | -1% | 0% | -2% | -4% |
| COc1cc(C2C3=C(COC3=O)Oc3cc4c(cc32)OCO4)ccc1O (stereo not given) | -2% | -4% | -5% | -1% | 42% |
| CC1(C)[C@@H]2CC[C@]1(C)[C@H](OC(=O)CSC#N)C2 | 1% | 5% | 25% | 89% (active) | 97% (active) |
| COc1ccc2ccc3ccccc3c2c1C=O | -3% | 4% | -4% | -4% | 77% (active) |
| CCCCCCCCC/C=C/C=C/C(=O)NCC(=O)NC1C(O)C(O)C(Nc2ncnc3nc[nH]c23)OC1C(O)CO (stereo not given) | 7% | 24% | 53% | 61% | 56% |
| CCN(CC)C(C)(C)C(=O)/C=C/c1ccccc1 | 0% | -1% | -1% | 3% | 6% |
| C/C(=N\O)C1CC2C=C(C#N)C1N(Cc1ccccc1)C2 (stereo not given) | -1% | -2% | -3% | -2% | -2% |
| CC(C)c1ccccc1NC(=O)/C(Cl)=C(\Cl)C(=O)O | 1% | 0% | 0% | 4% | 88% (active) |
